Laboratory results from ChEMBL document CHEMBL3988442, “University of Dundee, Small-Polar-MMV Screening Library” (2021).
The whole screen tested about 69,000 compounds, of which about 1,000 (1.4%) showed an effect of 50% or more. Shown is part of a subset that was picked to be rich in strong results.

Test system: Leishmania donovani
Test: Leishmania intramacrophage assay
Type: functional, organism-based
Parameters: scale not given: in the data most compounds retested in dose-response had high values

## CCC1=N[C@@]2(CC[C@@H]3CN(CC4CC4)C[C@@H]32)C(=O)N1C.O=C(O)C(F)(F)F
30 µM, 30.03 µM
  Percent Effect: 21.68%

## CN(C1CCCN(c2ccccn2)C1)S(C)(=O)=O (stereo not drawn)
30.3 µM, […]
  Percent Effect: 25.41%

## CN1CCCC(N(C)S(=O)(=O)c2cccc3ncccc23)C1 (stereo not drawn)
30.3 µM, […]
  Percent Effect: 59.16%

## Cc1ccc2cccc(S(=O)(=O)N(C)C3CCCN(C)C3)c2n1 (stereo not drawn)
30.3 µM, […]
  Percent Effect: 25.11%

## O=C(CNc1cc(-n2cnnn2)ccc1F)NCc1ccccc1
30.3 µM, […]
  Percent Effect: 43.45%

## CCOc1ccccc1CCN1Cc2ncccc2C1=O
30.3 µM, […]
  Percent Effect: -1.003%

## Cc1nn(C)c(C)c1C1CCCN1c1ncnc2sccc12 (stereo not drawn)
30.3 µM, […]
  Percent Effect: 33.23%

## Cc1nn(C)c(Cl)c1C1CCCN1c1ncnc2sccc12 (stereo not drawn)
30 µM, 30.03 µM
  Percent Effect: 51.25%

## COc1c(C2CCCN2c2ncnc3sccc23)c(C)nn1C (stereo not drawn)
30.3 µM, […]
  Percent Effect: 26.6%

## CC(=O)C(Cc1ccccc1)NC(=O)CSc1nccn1C1CC1 (stereo not drawn)
30.3 µM, […]
  Percent Effect: 7.269%

## Cc1noc(C)c1CN1CCN(CC2CC2)c2ncccc2C1.O=C(O)C(F)(F)F.O=C(O)C(F)(F)F
30 µM, 30.03 µM
  Percent Effect: 23.02%

## Cc1noc(C)c1CN1CCO[C@H]2CN(C(=O)C3CCOCC3)C[C@H]21.O=C(O)C(F)(F)F
30.3 µM, […]
  Percent Effect: 32.17%

## CC(=O)N1CCC2(CCN(Cc3cccc(F)c3)CC2)CC1.O=C(O)C(F)(F)F
30.3 µM, […]
  Percent Effect: 20%

## Cc1noc(C)c1CN1CCO[C@H]2CN(Cc3ccc(F)cc3)C[C@H]21.O=C(O)C(F)(F)F.O=C(O)C(F)(F)F
30.3 µM, […]
  Percent Effect: 23.07%

## CCC(=O)N1CCC2(CCN(Cc3cccc(F)c3)CC2)CC1.O=C(O)C(F)(F)F
30.3 µM, […]
  Percent Effect: 2.147%

## Cc1noc(C)c1CN1CCN(Cc2ccncc2)c2ncccc2C1.O=C(O)C(F)(F)F.O=C(O)C(F)(F)F.O=C(O)C(F)(F)F
30 µM, 30.03 µM
  Percent Effect: -14.87%

## Cc1noc(C)c1CN1CCN(Cc2cccnc2)c2ncccc2C1.O=C(O)C(F)(F)F.O=C(O)C(F)(F)F.O=C(O)C(F)(F)F
30.3 µM, […]
  Percent Effect: 57.48%

## Cc1noc(C)c1CN1CCC2(CCN(Cc3cccc(F)c3)CC2)C1.O=C(O)C(F)(F)F.O=C(O)C(F)(F)F
30.3 µM, […]
  Percent Effect: 59.23%

## Cc1noc(C)c1CN1CCO[C@H]2CN(Cc3cccc(F)c3)C[C@H]21.O=C(O)C(F)(F)F.O=C(O)C(F)(F)F
30.3 µM, […]
  Percent Effect: 56.73%

## Cc1ccc(-c2nc(C(=O)N(C)CC(=O)N(C)C)cs2)c(C)c1
30.3 µM, […]
  Percent Effect: -31.91%

## CCS(=O)(=O)N1CCC(NCC2CNc3cc(C)nn3C2)CC1 (stereo not drawn)
30.3 µM, […]
  Percent Effect: -7.273%

## CC(=O)N1CC(=O)N(c2ccsc2)CC12CCN(Cc1ccoc1)C2 (stereo not drawn)
30.3 µM, […]
  Percent Effect: 14.63%

## CC1CN(C)CCN1C(=O)c1ccn(-c2cccc(F)c2)n1 (stereo not drawn)
30 µM
  Percent Effect: 3.559%

## CCc1nnc(CNC2CCc3nc(C(C)C)nn3C2)o1 (stereo not drawn)
30.3 µM, […]
  Percent Effect: -6.024%

## Cc1csc(-c2ccc(NC(=O)N3CCOCC3)cc2)n1
30.3 µM, […]
  Percent Effect: -0.9004%

## Cc1csc(NC(=O)c2ccc(NC(=O)N3CCOCC3)cc2)n1
30.3 µM, […]
  Percent Effect: 69.81%

## Cc1csc(-c2cccc(NC(=O)N3CCOCC3)c2)n1
30.3 µM, […]
  Percent Effect: 24.69%

## CC(c1nc(C2CC2)no1)N(C)Cc1ccc2c(c1)OCCO2 (stereo not drawn)
30.3 µM, […]
  Percent Effect: 14.22%

## COc1ccc2cc(CN(C)C(C)c3nc(C4CC4)no3)ccc2c1 (stereo not drawn)
30.3 µM, […]
  Percent Effect: 57.64%

## COc1ccc2cc(CN(C)C(C)c3nc(C(C)(C)C)no3)ccc2c1 (stereo not drawn)
30.3 µM, […]
  Percent Effect: 20.66%

## CSCc1noc(CNC(=O)c2cc(C)c(C)[nH]c2=O)n1
30.3 µM, […]
  Percent Effect: 20.7%

## Cc1cnc(NC2CCN(CC(=O)Nc3ccccc3)CC2)nc1C
30.3 µM, […]
  Percent Effect: 18.37%

## O=C(CN1CCC(Nc2ncccn2)CC1)Nc1ccccc1
30.3 µM, […]
  Percent Effect: 51.04%

## COc1ccnc(NC2CCN(CC(=O)Nc3ccccc3)CC2)n1
30.3 µM, […]
  Percent Effect: -0.8363%

## CCc1nnc(CN(CC)C(=O)C2CC(=O)N(C3CCCC3)C2)o1 (stereo not drawn)
30.3 µM, […]
  Percent Effect: -15.82%

## Cc1nn(C)c(Oc2ccc(Cl)cc2)c1CN1CCOC(CN)C1 (stereo not drawn)
30.3 µM, […]
  Percent Effect: 3.142%

## Cc1nn(C)c(Oc2ccc(Cl)cc2)c1CN1CCC(CN)C1 (stereo not drawn)
30.3 µM, […]
  Percent Effect: 74.8%

## Cc1nn(C)c(Oc2ccc(Cl)cc2)c1CN1CC[C@H](CO)[C@@H](O)C1
30.3 µM, […]
  Percent Effect: 9.933%

## Cc1cccc(SC2CCN(C(=O)CCCS(N)(=O)=O)CC2)c1
30.3 µM, […]
  Percent Effect: 24.28%

## CC(=O)NCCCC(=O)N1CCC(Sc2cccc(C)c2)CC1
30.3 µM, […]
  Percent Effect: 42.91%

## Cc1cccc(SC2CCN(C(=O)CCCn3cnnn3)CC2)c1
30.3 µM, […]
  Percent Effect: 53.34%

## CCOCC(=O)N1CSCC1C(=O)N(C)Cc1ccco1 (stereo not drawn)
30 µM
  Percent Effect: 13.38%

## Cc1nc(N2CC[C@@H](c3ccc4ccccc4c3)[C@H](O)C2)no1
30.3 µM, […]
  Percent Effect: 18.28%

## CCCc1nc(N2CC[C@@H](c3ccc4ccccc4c3)[C@H](O)C2)no1
30.3 µM, […]
  Percent Effect: 50.36%

## CCCc1nc(N2CC[C@@H](c3ccc4c(c3)OCO4)[C@H](O)C2)no1
30.3 µM, […]
  Percent Effect: 11.09%

## Cc1cc(N2CCc3c(nc(C(C)C)n3C)C2)nc(N)n1
30.3 µM, […]
  Percent Effect: 17.43%

## Cc1nc(C)n(CC2CN(CC(=O)Nc3cccnc3)CCO2)n1 (stereo not drawn)
30 µM, 30.03 µM
  Percent Effect: 31.54%

## Cc1nc(C)n(CC2CCCN(CC(=O)Nc3ccncc3)C2)n1 (stereo not drawn)
30 µM
  Percent Effect: 29.85%
